Experimental data published in publication PMC4336329 (PLoS ONE, 2015).
Screen size: about 310,000 compounds; about 14,000 (4.5%) showed an effect of 50% or more. Effects have a minus sign here. Shown is part of a subset that was picked to be rich in strong results.

The compounds below were run against human ether-à-go-go-related gene (hERG) potassium channel (human, UniProt Q12809) (assay: primary screen, population patch clamp on CHO cells stably expressing hERG; higher = less effect of the substance).
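Further: peak tail current of the secondary pulse compared with the same well before compound.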

Chain of human ether-à-go-go-related gene (hERG) potassium channel (Q12809 whole entry, looked up): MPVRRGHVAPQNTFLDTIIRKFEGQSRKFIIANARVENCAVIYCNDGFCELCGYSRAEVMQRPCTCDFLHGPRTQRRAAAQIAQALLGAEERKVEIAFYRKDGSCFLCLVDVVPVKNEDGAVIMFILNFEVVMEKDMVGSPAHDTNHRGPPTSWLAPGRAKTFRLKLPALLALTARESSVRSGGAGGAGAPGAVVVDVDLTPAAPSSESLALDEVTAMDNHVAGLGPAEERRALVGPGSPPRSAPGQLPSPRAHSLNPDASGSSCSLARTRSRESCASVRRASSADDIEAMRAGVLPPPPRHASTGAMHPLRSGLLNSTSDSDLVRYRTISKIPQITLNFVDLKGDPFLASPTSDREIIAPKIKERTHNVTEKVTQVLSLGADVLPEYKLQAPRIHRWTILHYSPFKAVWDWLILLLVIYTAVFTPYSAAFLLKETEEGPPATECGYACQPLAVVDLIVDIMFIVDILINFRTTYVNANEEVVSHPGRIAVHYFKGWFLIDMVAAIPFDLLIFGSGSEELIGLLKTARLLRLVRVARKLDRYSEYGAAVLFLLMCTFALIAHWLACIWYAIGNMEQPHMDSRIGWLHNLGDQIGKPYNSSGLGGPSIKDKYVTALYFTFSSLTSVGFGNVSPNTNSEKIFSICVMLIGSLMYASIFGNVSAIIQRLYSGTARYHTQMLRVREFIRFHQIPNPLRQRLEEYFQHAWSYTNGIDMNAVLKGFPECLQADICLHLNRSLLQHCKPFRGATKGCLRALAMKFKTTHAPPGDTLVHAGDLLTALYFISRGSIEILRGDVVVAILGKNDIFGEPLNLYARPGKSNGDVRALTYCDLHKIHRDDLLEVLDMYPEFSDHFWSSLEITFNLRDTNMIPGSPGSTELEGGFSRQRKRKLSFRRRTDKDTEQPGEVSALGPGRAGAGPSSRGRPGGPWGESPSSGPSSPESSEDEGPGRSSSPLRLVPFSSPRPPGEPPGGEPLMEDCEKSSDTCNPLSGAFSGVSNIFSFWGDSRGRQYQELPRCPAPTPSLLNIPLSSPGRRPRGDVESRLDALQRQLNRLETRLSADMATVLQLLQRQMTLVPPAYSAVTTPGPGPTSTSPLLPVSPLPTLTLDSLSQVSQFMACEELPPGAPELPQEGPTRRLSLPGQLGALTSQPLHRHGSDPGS

| Compound | hERG current change (%, negative = inhibition) at 10uM |
| --- | --- |
| COc1cc(/C=C(/NC(=O)c2ccccc2)C(=O)N2CCN(C)CC2)c([N+](=O)[O-])cc1OC | 9.52% |
| CC(=O)NC(Cc1cc(C)ccc1C)C(=O)N1CCN(C(=O)c2ccc(Br)cc2)CC1 (stereo not drawn) | -71.8% |
| COc1ccccc1CNc1ncnc2cc(OC)c(OC)cc12 | -32% |
| CCOc1ccc(NC(=O)c2ccccc2CO)cc1 | 16.2% |
| C=CCOC(=O)C1=C(C)NC(SCC(=O)N(CC)CC)=C(C#N)C1c1ccccc1 (stereo not drawn) | -21.9% |
| Fc1cccc(Cl)c1CSc1ccc(-c2cccnc2)nn1 | -68.9% |
| O=C(O)c1ccccc1C(=O)Nc1ccc(-n2nc(C(F)(F)F)cc2C(F)(F)F)cc1 | 12.8% |
| COc1ccc(-c2cc(C(F)(F)F)nc(SCC(=O)N(C)Cc3cnn(C)c3C)n2)cc1OC | -42.4% |
| COc1ccccc1CN1CCCC(CNC(=O)c2cccc3ccccc23)C1 (stereo not drawn) | -47.8% |
| C#CCOc1nc(Nc2cccc([N+](=O)[O-])c2)nc(OCC#C)n1 | -10.1% |
| CS(=O)(=O)c1ccc(C(=O)NCC(c2ccco2)N2CCCCC2)cc1 (stereo not drawn) | 18% |
| CC(=O)Nc1c(Nc2ccccc2)c2ccccc2oc1=O | 3.92% |
| COc1cc(Cl)c(C)cc1NC(C)C(=O)Nc1cc(C(F)(F)F)ccc1N1CCOCC1 (stereo not drawn) | -2.59% |
| O=C(CSc1nncs1)N1CCN(C(=O)c2ccco2)CC1 | 5.31% |
| CCc1ccc(OC)c(S(=O)(=O)Nc2ccccc2C)c1 | 3.86% |
| Clc1ncccc1-c1nc2ccccc2n1Cc1ccccc1 | -33.5% |
| CC(C)Cc1n[nH]c(=O)[nH]1 | -6.31% |
| Cc1cc(C)n(-c2nc3ccccc3n3c(C)nnc23)n1 | 6.03% |
| CC(C)CN(C(=O)COC(=O)c1ccc(Br)cc1)c1c(N)n(Cc2ccccc2)c(=O)[nH]c1=O | -2.83% |
| Cc1cc(NC(=O)c2ccc([N+](=O)[O-])cc2)n(CCC#N)n1 | 11% |
| COc1ccc(C2C(C(=O)N3CCCC3)c3cc(OC)c(OC)cc3C(=O)N2C)cc1OC (stereo not drawn) | 0.414% |

| Compound | hERG current change (%, negative = inhibition) at 10uM |
| --- | --- |
| CCn1c(SCC(=O)NC2CCCc3ccccc32)nnc1-c1cccs1 (stereo not drawn) | -24.6% |
| CCOC(=O)N1CCN(C(=O)C2CCC(CNS(=O)(=O)c3ccccc3)CC2)CC1 (stereo not drawn) | 3.18% |
| CSCC(C)N1CCC(n2nccc2NC(=O)CCCc2ccccc2)CC1 (stereo not drawn) | -47.5% |
| CCN(CC)C(=O)c1cnn(-c2ccccc2)c1NC(=O)c1ccco1 | -12.8% |
| O=C(NCc1ccco1)/C(=C/c1cccc([N+](=O)[O-])c1)NC(=O)c1ccco1 | -56.8% |
| Cc1ccc2[nH]c3c(=O)n(CCCN4CCOCC4)cnc3c2c1 | -17.8% |
| COc1cnc(SCc2c(Cl)cccc2Cl)nc1Cl | -1.4% |
| S=C(Nc1ccc(Cl)cc1)NC1CC2CCCC(C1)N2C1CC1 (stereo not drawn) | -32.9% |
| CCn1cc(C(=O)NCc2ccc3c(c2)OCO3)c(=O)c2cc(F)c(N3CCN(C(=O)c4ccco4)CC3)cc21 | -1.93% |
| CC1(C)CC(NCc2ccccc2)CCO1.Cl (stereo not drawn) | 5.1% |
| CCOC(=O)c1cnc2c(OC)cccc2c1Nc1ccc2c(c1)OCCO2 | -56.3% |
| COc1ccc(CNC(=O)CN(CCC(C)C)S(=O)(=O)c2ccc3c(c2)OCCO3)cc1 | -7.73% |
| CC1C(=O)CCN(C(C)C)C1C.Cl (stereo not drawn) | 8.54% |
| O=C(c1cn(Cc2ccccc2)nc1-c1cccnc1)N1CCN(Cc2ccccc2)CC1 | -33.5% |
| COc1ccc(OC)c2[nH]c(=O)c(CCNS(=O)(=O)c3ccc(F)cc3)cc12 | 1.59% |
| O=C(CNS(=O)(=O)c1ccccc1)NCC(=O)OCc1ccc(C(=O)c2ccccc2)cc1 | -61.6% |
| CCOc1ccc(N(CC(=O)NCCSCc2ccc(C)cc2)S(C)(=O)=O)cc1 | 10.1% |
| COc1ccccc1NC(=O)CNc1ccc(F)c(Cl)c1 | -11.7% |
| CCOc1ccc(CN2CCCC(C(=O)c3ccccc3OC)C2)cc1 (stereo not drawn) | -82% |
| Nc1ccc(C(=O)OCC(=O)c2cccc([N+](=O)[O-])c2)cc1 | 39.8% |
| COc1ccc(CNC2CC(=O)N(C)C2=O)cc1 (stereo not drawn) | 13.6% |
